Experimental data reported in PubChem BioAssay AID720706 (Broad Institute, 2013).
In all, about 350,000 compounds went through this assay and about 5,500 (1.6%) were called active.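 The calls were made as follows: active = significant combined selectivity score with lowered wild-type GFP, culture density cut under 30%, mutant RFP and density less affected; inactive = any of these conditions unmet.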 Only a selection was taken, and actives are over-represented in it overall.

Test: GFP drop in mixed WT/humanized-ribosome E. coli culture – GFP/RFP fluorescence, OD600, single point, bacterial rRNA inhibitor project, primary screen (AID 720706)
Settings: E. coli WT GFP vs humanized-ribosome RFP mutants, 24 h; GFP signal change (wild-type ribosome): stronger effect = lower value, DMSO median 0, no signal -100; OD600 change: measured here: OD600 growth, DMSO median 0, no signal -100; RFP signal change: measured here: RFP humanized mutant strains, DMSO median 0, no signal -100, concentration not given here

Structure (SMILES)	GFP signal change (wild-type ribosome)	OD600 change [%]	RFP signal change [%]
S=C(NCc1ccco1)Nc1ccc2c(c1)OCCO2	9.78% (inactive)	8.22	-0.482
COCC#Cc1cnc2c(c1)C(=O)N([C@H](C)CO)C[C@@H](C)[C@@H](CN(C)Cc1ccccc1F)O2	4.01% (inactive)	9.71	-0.92
COc1ccc(NC(=O)Nc2ccc3c(c2)C(=O)N([C@H](C)CO)C[C@@H](C)[C@H](CN(C)C(=O)Cc2ccccc2)OCCCC[C@H](C)O3)cc1	-0.637% (inactive)	-0.596	2.91
S=C(Nc1ccc(Cl)cc1Cl)N1CCCC1	-29.6% (active)	3.51	-5.19
Cc1cccc(OCC(=O)NC(=S)Nc2ccccc2N2CCOCC2)c1	-22.8% (active)	-9.72	1.75
CCCN(C)C[C@@H]1OCCCC[C@H](C)Oc2ccc(NS(=O)(=O)c3ccc(C)cc3)cc2C(=O)N([C@H](C)CO)C[C@@H]1C	-0.00475% (inactive)	-4.83	1.63
O=C(Nc1nnc(Cc2ccc(Cl)cc2)s1)c1cccnc1	-2.18% (inactive)	2.81	-2.51
O=[N+]([O-])c1ccccc1NCc1ccccc1Cl	-29.2% (active)	-20.4	-10.2
Cc1cccc(CSc2nc3c(c(=O)n2C)SCC3)c1	-33.5% (active)	-21	-2.49
Cc1cc(N2CCN(C)CC2)nc2ccc(NC(=S)N3CCOCC3)cc12	2.14% (inactive)	1.93	-1.37
COc1ccc(C#Cc2cnc3c(c2)C(=O)N([C@H](C)CO)C[C@H](C)[C@H](CN(C)S(=O)(=O)c2ccc(F)cc2)O3)cc1OC	-1.5% (inactive)	6.11	0.148
C[C@H]1CN([C@@H](C)CO)C(=O)c2cccc(NC(=O)c3ccncc3)c2O[C@@H]1CN(C)C	2.69% (inactive)	14.6	-0.879
OC[C@@H]1CN(Cc2cccs2)C[C@H](n2cnc3c(NC4CCCC4)ncnc32)O1	-2.42% (inactive)	-4.54	4.82
Cc1onc(-c2ccccc2Cl)c1C(=O)OCc1nnc(-c2ccccc2)o1	-1.78% (inactive)	-40.3	-4.01
CCNc1ccc(C(=O)OCC(=O)N2c3ccccc3NC(=O)C2(C)C)cc1[N+](=O)[O-]	-25.9% (active)	-16.2	-4.1
CCOc1ccccc1Nc1ccc(C(=O)O)cc1[N+](=O)[O-]	1.23% (inactive)	-10.5	-0.853
O=C(O)CSCC(=O)Nc1ccc(C(F)(F)F)cc1	9.65% (inactive)	10.9	3.37
CS(=O)(=O)N(CC(=O)N1CCc2ccccc2C1)c1ccc(Br)cc1	-22.4% (active)	-11	0.676
O=C(NCC[C@H]1CC[C@H](NS(=O)(=O)c2ccccc2)[C@H](CO)O1)c1cc(Cl)cc(Cl)c1	-5.21% (inactive)	-26.1	22
C[C@@H]1CN([C@H](C)CO)C(=O)c2cccc(NC(=O)Nc3ccc4c(c3)OCO4)c2O[C@H]1CN(C)S(=O)(=O)c1ccccc1	-2.91% (inactive)	-5.67	-1.37
C=CCN(c1ccccc1C(=O)NCC(=O)OCC)S(=O)(=O)c1ccc(C)cc1	5.68% (inactive)	-1.3	1.08
Cc1ccc2sc(NNC(=O)c3ccc4c(c3)OCCO4)nc2c1C	-7.09% (inactive)	-13.5	7.46
O=C(C1CC1)N1CCCCN2[C@H](CO)[C@H](c3ccc(-c4cccc(F)c4)cc3)[C@H]2C1	-6.45% (inactive)	-8.76	3.12
O=C(CCN1CCCCC1)NCC[C@@H]1CC[C@H](NS(=O)(=O)c2cccc(Cl)c2)[C@H](CO)O1	3.52% (inactive)	6.73	1.99
O=C(C[C@H]1C[C@H]2c3cc(NC(=O)Nc4ccc(C(F)(F)F)cc4)ccc3O[C@H]2[C@@H](CO)O1)NCc1cccnc1	3.1% (inactive)	2.56	-0.972
CN1c2ccc(Br)cc2[C@H]2[C@H](CCN2S(=O)(=O)c2ccc(F)cc2)[C@@H]1CO	-56.1% (inactive)	-75.9	-12.6
COc1ccc(S(=O)(=O)N(C)C[C@@H]2OCCCC[C@@H](C)Oc3ccc(NS(C)(=O)=O)cc3C(=O)N([C@H](C)CO)C[C@@H]2C)cc1	2.26% (inactive)	6.89	-2.21
CCCN(C)C[C@H]1OCCCC[C@@H](C)Oc2ccc(NC(=O)Nc3ccc(F)cc3)cc2C(=O)N([C@@H](C)CO)C[C@H]1C	-3.85% (inactive)	-9.95	3.72
CO[C@@H]1CN(C)C(=O)c2ccc(NC(=O)C3CC3)cc2OC[C@H](C)N(C(C)=O)C[C@H]1C	2.84% (inactive)	2.36	-2.71
CC(NC(=O)c1ccco1)c1ccc2c(c1)OCO2 (stereo not given)	-0.41% (inactive)	4.91	-2.06
